This is a sample that favours compounds with a hit; in the whole collection about 10% have one here.
G9a block – inhibitors of human histone lysine methyltransferase G9a. G9a H3K9 monomethylation, AlphaScreen, 2 h. 350,000 tested, 8.8% active. Potency, µM (doses to about 102 µM), for the others: top-dose activity, negative = inhibition, actives largely listed as inhibitors. Q96KQ7; note: % is set by controls: 0 for no effect and ±100 for the full control effect; nearly all actives have a fitted effect of over 75% in size
Target sequence (Q96KQ7 913-1193 limits assumed): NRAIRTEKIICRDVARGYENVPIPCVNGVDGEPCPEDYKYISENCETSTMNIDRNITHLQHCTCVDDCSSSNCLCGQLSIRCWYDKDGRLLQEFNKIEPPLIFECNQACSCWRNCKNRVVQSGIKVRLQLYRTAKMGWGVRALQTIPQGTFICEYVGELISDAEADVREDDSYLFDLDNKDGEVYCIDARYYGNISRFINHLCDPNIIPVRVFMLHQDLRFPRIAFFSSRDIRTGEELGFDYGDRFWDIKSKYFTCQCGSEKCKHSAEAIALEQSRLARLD
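Signal arises when biotinylated H3K9 peptide, once monomethylated, bridges streptavidin donor and antibody-captured acceptor beads. Enzyme at 20 nM was preincubated 15 min with test compounds; peptide 500 nM and SAM 20 uM then reacted for 2 h.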
BAZ2B inh – inhibitors of human BAZ2B bromodomain | 360,000 tested, 4.4% active | Q9UIF8 | Potency, µM (doses to about 114 µM), for the others: top-dose activity change, negative = inhibition, most hits filed as inhibitors | AID 504333 | AlphaScreen BAZ2B-H3K14Ac peptide displacement; note: % is set by controls: 0 for no effect and ±100 for the full control effect; nearly all actives have a fitted effect of over 60% in size
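Inhibition is scored as reduced AlphaScreen emission. The BAZ2B/b-H3(5-23)K14Ac complex (50 nM each) in PBS pH 7.4, 0.01% Tween-20 meets compound (up to 110 uM) for 30 min at RT before bead addition.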
GLS inh – blocks human kidney-isoform glutaminase activity; GLS enzymatic activity, qHTS titration; Potency, µM (titrated, usually from 45.5 µM), for inactives: at the top dose activity change, negative = inhibition, hits mostly inhibitors; 410,000 tested, 0.21% active; AID 624170; note: % is set by controls: 0 for no effect and ±100 for the full control effect
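Assay buffer: 45 mM KH2PO4 pH 8.2, 0.02% Tween-20. hKGA acts on L-glutamine (1 mM solution added); product glutamate is reported by an oxidase/peroxidase Amplex Red coupling, with fluorescence taken at baseline and 30 min.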
HP1b binding inh – inhibitors of HP1-beta chromodomain binding to methylated histone tails. Potency, µM (doses to about 114 µM), without a hit: top-dose activity change, negative = inhibition, most hits filed as inhibitors. 390,000 tested, 0.56% active. AlphaScreen HP1-beta / biotin-H3K9me3 peptide binding; note: nearly all actives have a fitted effect of over 70% in size
Target sequence (P83916 whole entry, looked up): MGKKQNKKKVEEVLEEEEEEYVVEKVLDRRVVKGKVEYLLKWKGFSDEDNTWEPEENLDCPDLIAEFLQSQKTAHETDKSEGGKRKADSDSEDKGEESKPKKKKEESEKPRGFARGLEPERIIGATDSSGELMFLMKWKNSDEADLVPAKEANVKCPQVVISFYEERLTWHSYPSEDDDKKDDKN
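AlphaScreen: HP1-beta (50 nM) preformed 30 min with biotin-H3(1-18)K9me3 peptide (50 nM) in PBS pH 7.4, 0.01% Tween-20. Compound added for 30 min at RT, then streptavidin donor/nickel chelate acceptor beads (10 ug/mL) for 30 min.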
JMJD2A Tudor – inhibitors of human JMJD2A Tudor domain. AlphaScreen JMJD2A-Tudor / H3K4me3 peptide binding. Potency, µM (highest dose often 114 µM), for inactives: at the top dose activity change, negative = inhibition, usual class: inhibitors. 390,000 tested, 4.4% active. AID 504339; note: % is set by controls: 0 for no effect and ±100 for the full control effect; nearly all actives have a fitted effect of over 50% in size
L3MBTL1 inh – L3MBTL1 (human) inhibition; Q9Y468; AlphaScreen L3MBTL1–H3K9me1 peptide binding; Potency, µM (highest dose often 57.1 µM), inactives show top-dose activity, negative = inhibition, hits mostly inhibitors; 230,000 tested, 0.66% active; note: % is set by controls: 0 for no effect and ±100 for the full control effect; nearly all actives have a fitted effect of over 60% in size
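L3MBTL1 (50 nM) pre-complexed 30 min with biotinylated H3(1-15)K9me1 peptide (75 nM), then compounds added for 30 min at room temperature; AlphaScreen streptavidin donor/nickel chelate acceptor beads (10 ug/mL final) read after 30 min dark incubation.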
The depositor's hits bear a star; ? = inconclusive; / = not tested or not shown; [ ] = another dose, or the depositor's remark. Calls come from the whole dose curve; as a rule, active = well fitted curve in the direction sought with a large enough effect; inconclusive = small, poorly fitted or top-dose-only effect, or another doubt; inactive = no such curve, though single readings can be large; an effect the other way counts as inactive or inconclusive. Potency is the fitted concentration of half-maximal effect.

SMILES	G9a block	BAZ2B inh	GLS inh	HP1b binding inh	JMJD2A Tudor	L3MBTL1 inh
Cc1ccc(NC(=O)c2nccnc2C(=O)O)cc1C	45µM*	?	-2%	20%	-32%	/
O=C(Nc1cc(S(=O)(=O)N2CCOCC2)ccc1N1CCCC1)c1ccc(Cl)cc1	1.8µM*	-5%	17%	?	?	-9%
O=C(Nc1cc(S(=O)(=O)N2CCOCC2)ccc1N1CCCC1)c1ccc2c(c1)S(=O)(=O)c1ccccc1C2=O	/	?	7.9µM*	4µM*	?	-13%
CCOc1ccccc1-n1nnnc1SCC(=O)NC(=O)Cc1ccccc1	10µM*	0%	9%	20%	-29%	9%
CCN(CC)CCNC(=O)c1c(O)c2c([nH]c1=O)CCCC2	79µM*	-6%	0%	22%	-19%	-3%
CC(C)CCOP(=O)(c1ccc(N(C)C)cc1)C(O)c1ccc(N(C)C)cc1 (configuration not stated)	2.2µM*	?	14%	-5%	7.1µM*	/
COc1ccc(CNC(=O)CN2CCC(NC(=O)c3cccc(OC)c3)CC2)cc1	/	/	?	-33%[57 µM]	1µM*	/
S=C(NCc1ccccc1)Nc1cccc(Cl)c1	30%[59 µM]	1%	-1%	54%	13%	5%
O=C(NCc1cccnc1)c1cc(-c2ccco2)on1	40µM*	-34%	-2%	23%	-8%	-9%
O=C(Cc1ccc(NC(=O)N2CCSc3ncccc32)cc1)NCc1ccccc1	-5%[59 µM]	-14%	-7%	9%	-12%	/
CCOC(=O)C1CCCN(C(=O)c2ccc(Cl)cc2)C1 (configuration not stated)	79µM*	-10%	-8%	52%	-4%	1%
CCCCN1C(=O)/C(=C/C=C2/CC(C)(C)CN2C)SC1=S	?	8.9µM*	-2%	?	?	-9%
COc1ccc2oc(-c3cccc(NC(=O)c4cc([N+](=O)[O-])ccc4N4CCOCC4)c3)nc2c1	?	?	-15%	-11%	-29%	/
CCC1=[N+](C)CCn2c(C)ccc21	1.8µM*	5%	-2%	9%	?	/
Cc1ccc(C)c(N2CCN(C(=O)CSCc3ccccc3Cl)CC2)c1	36%[59 µM]	12%	3%	46%	17%	/
COc1cccc(OCC(O)CN2CCN(C)CC2)c1 (configuration not stated)	25µM*	50µM*	-5%	?	1µM*	/
CN1CCN(C(c2ccc(Br)cc2)c2cc(Cl)c3cccnc3c2O)CC1 (configuration not stated)	7.9µM*	45µM*	?	?	50µM*	/
Cc1ccc(NC(=O)COC(=O)/C=C/c2ccc(Br)o2)cc1S(=O)(=O)N(C)C	?	?	-10%	18%	-21%	-29%
CC(Oc1ccccc1)C(=O)Nc1cccc(-c2nc3ccccc3[nH]2)c1 (configuration not stated)	50µM*	7%	-15%	16%	-5%	-1%
Cc1oc2ccc(O)c(CN3CCCCCC3)c2c1C(=O)Nc1cccc(C(F)(F)F)c1	-26%[59 µM]	?	2%	-4%	-28%	/
COc1ccc(-c2cn3nc(N4CCCC(C(=O)Nc5ccccc5OC)C4)sc3n2)cc1 (configuration not stated)	?	-11%	6%	-5%	-23%	/
NC(=O)c1nc(-c2ccc(F)c(F)c2)nc2c1[nH]c(=O)n2-c1cccc(Cl)c1	9%[59 µM]	2%	-11%	34%	-10%	/
CCOc1ccc(C2C3=C(CC(C)(C)CC3=O)N(CC(=O)O)C3=C2C(=O)CC(C)(C)C3)cc1OCC	50µM*	2%	3%	42%	-15%	-13%
Cn1ccc2cc3c(cc21)CCN3C(=O)Nc1cccnc1	9.5µM*	?	23%	-28%	79µM*	-3%
Clc1ccc(Nc2nnc(Cc3ccncc3)c3ccccc23)cc1	/	/	-7%	/	/	/
SMILES	G9a block	BAZ2B inh	GLS inh	HP1b binding inh	JMJD2A Tudor	L3MBTL1 inh
CCn1c(NC(C)=O)nc2ccccc21	10µM*	-20%	6%	9%	40µM*	0%
CCOc1cc(/C=C2\C(=N)N3N=C(S(=O)(=O)CC)SC3=NC2=O)ccc1OC(=O)c1ccco1	45µM*	?	2%	28%	-5%	/
O=C(CSc1ccc([N+](=O)[O-])cc1)Nc1ccccc1N1CCOCC1	/	/	-2%	1%	-34%	-1%
Cc1ccc(C)c(SCC(=O)NNC(=O)c2ccccc2)c1	45µM*	-15%	-11%	45%	7%	/
COc1cc(NC(=O)CCNS(=O)(=O)c2ccc3c(c2)CCN3C(=O)C2CC2)cc(OC)c1	10%[59 µM]	0%	-4%	27%[57 µM]	1%	/
COc1ccc(CNC(=O)c2cnc(N(C)C)nc2)cc1	31%[59 µM]	6%	0%	37%	2%	/
CCOC(=O)c1ccc2c(c1)N(CC(=O)Nc1ccc(CC)cc1)C(=O)c1ccccc1S2	6%[59 µM]	5%	-6%	27%[57 µM]	2%	/
CCOc1ccc(C(=O)Nc2ccc(-c3nc4cc(CC)ccc4o3)cc2)cc1	0%[59 µM]	3%	1%	29%	4%	/
Cc1[nH]c(=O)cc2ccccc12	25µM*	-29%	-2%	54%	5%	-3%
COc1ccc(NC(=O)c2ccco2)cc1NC(=O)C(C)(C)Oc1ccc(Cl)cc1	?	?	2%	-1%	-34%	/
C=CCn1c(=N)n(CC(=O)c2cccc([N+](=O)[O-])c2)c2ccccc21	/	?	-22%	8%	-16%	-12%
COC(=O)C1=C(O)/C(=C\c2ccc(CNC(=O)C(=O)Nc3ccc(C)cc3)o2)N=C1C	32µM*	32µM*	-7%	24%	?	7.9µM*
Cc1ccc(-c2noc(-c3nnn(CC(=O)Nc4cccc(C(F)(F)F)c4)c3N)n2)cc1	?	-30%	0%	57%	-9%	/

Screening data: PubChem, National Center for Advancing Translational Sciences (NCATS)
